According to PubChem BioAssay (NCATS):
Inconclusive results are not listed. The source made the active and inactive calls. Calls come from the whole dose curve; as a rule, active = well fitted inhibition curve with a large enough effect; inconclusive = small, poorly fitted or top-dose-only effect; inactive = flat fitted curve, though single readings scatter.

target: Glutathione peroxidase 1 (Homo sapiens) (UniProt P07203); experiment: Primary qHTS Assay for Inhibitors of Recombinant Selenoprotein Glutathione Peroxidase 1 (GPX1) (AID 1845191); settings: recombinant GPX1, GR-coupled NADPH fluorescence, 15 min; series mostly up to 48.8 µM; activity, negative = inhibition: at the top concentration; note: nearly all actives have a fitted effect of over 65% in size
In short: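 GR-coupled assay: compounds preincubated 30 min at room temperature with GPX1, then reaction started with CHP; final 10 nM GPX1, 1 mM GSH, 0.5 mM CHP, 0.5 mM NADPH, 100 nM GR, 0.01% BSA, pH 7.5 Tris buffer. NADPH fluorescence (340/450 nm) read at 0 and 15 min.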
% is set by controls: 0 for no effect and ±100 for the full control effect.

Sequence of Glutathione peroxidase 1 (Homo sapiens) (P07203 whole entry, looked up): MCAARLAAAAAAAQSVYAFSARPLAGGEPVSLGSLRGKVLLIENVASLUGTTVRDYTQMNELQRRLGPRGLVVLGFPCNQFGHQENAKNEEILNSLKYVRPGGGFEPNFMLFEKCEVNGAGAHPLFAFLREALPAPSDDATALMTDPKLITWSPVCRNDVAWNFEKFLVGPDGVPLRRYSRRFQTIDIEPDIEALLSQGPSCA

| SMILES | activity, negative = inhibition | outcome | Potency |
| --- | --- | --- | --- |
| O=S(=O)(NCc1ccccn1)c1ccc(Br)c2ccccc12 | -18.3% (inactive) |  |  |
| C/C=C(\C)C(=O)O[C@H]1C=C(CO)C(=O)[C@H](OC(C)=O)[C@H]1C(C)C | -3.71% [at 27.7 µM] (inactive) |  |  |
| O=C(NCc1ccccc1)c1ccc2c(=O)n(-c3cccc(C(F)(F)F)c3)c(=S)[nH]c2c1 |  | inactive |  |
| C[C@H](Nc1cc2c(-c3ccc4c(c3)OCO4)noc2cn1)c1ccccc1 |  | inactive |  |
| CC1=CC2/C=C(\C)CCC3OC(C)(C)OC3CCC(=O)C23C(=O)NC(CC(C)C)C3C1C (centres undefined) | -6.81% [at 27.7 µM] (inactive) |  |  |
| COc1ccc(Sc2ccc(NC(=O)c3ccccc3Cl)cc2C#N)cc1 | -14.7% (inactive) |  |  |
| COc1ccc([C@H]2OC[C@H]3O[C@@H](O[C@H]4[C@@H]2NC[C@@H]4O)[C@H](O)[C@H]3O)cc1 | 4.55% [at 27.7 µM] (inactive) |  |  |
| CC(=O)O[C@H]1C[C@@](O)(C(C)C)[C@@H]2[C@@H](OC(=O)c3ccc(O)cc3)CC(C)=CC[C@@]12C | -24.7% [at 27.7 µM] (inactive) |  |  |
| CCCCNc1ncc2c(-c3ccc(S(=O)(=O)N4CCOCC4)cc3)nn(C3CCC(O)CC3)c2n1 (centres undefined) | -24.3% (inactive) |  |  |
| CN1CCN(C(=O)CN[C@@H]2C[C@H]2c2ccc(OCc3ccccc3)cc2)CC1 | -26.2% (inactive) |  |  |
| O=C(N[C@H]1CCC[C@H](CO)C1)C1CCN(c2nc3cc(Cl)c(-c4ccc(Cl)cc4)cc3o2)CC1 |  | inactive |  |
| Cn1ncc(Cl)c1-c1cc(C(=O)N[C@H](CN)Cc2cccc(F)c2)sc1Cl |  |  | inactive |
| C=C(C)C(=O)O[C@H]1[C@H]2C(=C)C(=O)O[C@@H]2/C=C(\CO)CC/C=C(/C=O)[C@@H]1O | -11.6% [at 27.7 µM] (inactive) |  |  |
| Cc1noc(C)c1-c1cc(O)cc(C(O)c2ccccc2)c1 (centres undefined) | -8.55% (inactive) |  |  |
| C=C1C(=O)OC2/C=C(/C)C3=CC(=O)C(C)(CC(OC(=O)/C(C)=C/COC(C)=O)C12)O3 (centres undefined) | -6.9% [at 27.7 µM] (inactive) |  |  |
| C[C@@H](O[C@H]1OCCN(Cc2nn(P(=O)(O)O)c(=O)[nH]2)[C@H]1c1ccc(F)cc1)c1cc(C(F)(F)F)cc(C(F)(F)F)c1 | -17.9% [at 27.7 µM] (inactive) |  |  |
| Cn1ncc(Cl)c1-c1cc(C(=O)NC(CN)Cc2ccc(F)c(F)c2)oc1Cl (centres undefined) |  |  | inactive |
| O=c1[nH]c2cccc(N3CCN(Cc4ccc(-c5ccccc5)cc4)CC3)c2o1 | 0.398% (inactive) |  |  |
| CS(=O)(=O)Nc1ccc2oc3c(OC(F)F)ccc(C(=O)Nc4c(Cl)cncc4Cl)c3c2c1 | -4.4% (inactive) |  |  |
| O=C(NCCCN1CCC2(CC1)OCc1ccccc12)[C@H]1CCCN1Cc1ccccc1 |  | inactive |  |

| SMILES | activity, negative = inhibition | outcome | Potency |
| --- | --- | --- | --- |
| O=C(c1ccc(Cl)cc1)N1CCN(c2ccnc3cc(Cl)ccc23)CC1 | -16.1% (inactive) |  |  |
| COc1cc(O)cc(OC2OC(CO)C(O)C(O)C2O)c1 (centres undefined) | -12% (inactive) |  |  |
| O=C(NCc1ccc(OC(F)(F)F)cc1)C1c2c(F)cccc2C(=O)N1CCc1ccccn1 (centres undefined) |  | inactive |  |
| C=CC(=O)N1CC(N2CCN(C(=O)CNc3cc(C4CC4)c(Cl)cc3O)CC2)C1 | -13.6% (inactive) |  |  |
| CC(C)CCNC(=O)[C@H](CC(C)C)NC(=O)[C@H]1O[C@@H]1C(=O)O |  | inactive |  |
| CC(C)c1c(O)ccc2c1CC[C@H]1C(C)(C)CCC[C@]21C |  | inactive |  |
| CC(=O)O[C@@H]1[C@H](O[C@@H]2O[C@@H](CO)[C@H](O)[C@H]2O)[C@@H](O[C@@H]2O[C@@H](C)[C@H](O[C@@H]3OC[C@@H](O)[C@H](O)[C@H]3O)[C@@H](O)[C@H]2O)[C@H](OC(=O)[C@]23CCC(C)(C)C[C@H]2C2=CCC4[C@@]5(C)CC[C@H](O[C@@H]6O[C@H](C(=O)O)[C@@H](O)[C@H](O)[C@H]6O[C@@H]6O[C@H](CO)[C@H](O)[C@H](O)[C@H]6O)[C@@](C)(C=O)C5CC[C@@]4(C)[C@]2(C)C[C@H]3O)O[C@@H]1C (some centres undefined) |  | inactive [at 9.52 µM] |  |
| CCN1CCC[C@@H]1CNC(=O)c1ccc2c(c1)NC(=O)c1cccc(C)c1S2 | -14.2% (inactive) |  |  |
| C=CCCN1CCC2(CC1)CN(C(=O)c1c(F)cccc1F)c1ccc(Cl)cc12 |  | inactive |  |
| O=C(Nc1cnc(Cl)nc1)c1ccc(F)c(F)c1 |  | inactive |  |
| COc1cc(NC(=O)c2cccc(-n3cc(NC(=O)Nc4cccc(C)c4)cn3)c2)cc(OC)c1OC | -11.6% (inactive) |  |  |
| CC(=O)Nc1cccc(Nc2ncnc(N3CCC(OCc4ccc(OC(F)(F)F)cc4)CC3)n2)c1C |  | inactive |  |
| C=C(C)C(=O)O[C@H]1[C@H]2C(=C)C(=O)O[C@@H]2C[C@@H](C)[C@@H]2O[C@@H]2C(=O)[C@](C)(O)[C@@H]1OC(=O)C(=C)C | -5.24% [at 27.7 µM] (inactive) |  |  |
| CCN1CCN(Cc2ccc(NC(=O)c3ccc(C)c(Oc4ccnc5[nH]ccc45)c3)cc2C(F)(F)F)CC1 |  | inactive [at 27.7 µM] |  |
| CCCn1ncc(CN2CCCC(C(=O)c3cccc(OC(C)C)c3)C2)c1C (centres undefined) | -2.69% (inactive) |  |  |
| COc1ccc(-c2cnc3c(-c4cccc5ncccc45)cnn3c2)cc1 | 3% (inactive) |  |  |
| COC(=O)N1CCC(n2ncc3c(N4CCOCC4)nc(-c4ccc(NC(=O)NC5CC5)cc4)nc32)CC1 |  | inactive |  |
| COc1ccc(C[C@H]2COC(=O)[C@@H]2Cc2ccc(O[C@@H]3O[C@H](CO)[C@@H](O)[C@H](O)[C@H]3O)c(OC)c2)cc1OC | -14.3% [at 27.7 µM] (inactive) |  |  |
| CC(C)(Cc1ccccc1)NCC(O)c1ccc(O)c(NS(C)(=O)=O)c1 (centres undefined) | -2.32% (inactive) |  |  |
